Screen size: about 1,300 compounds; about 930 (72%) were called active.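 How the source made its calls: active means fitted curve reaches 40% activation signal increase at or below the top valid tested concentration in every replicate test; inconclusive means replicate tests disagree in their calls; inactive means all replicate tests inactive, including effects opposite the expected signal rise.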 So high a share suggests a set chosen from earlier hits. Not all results are given here. Measured potencies and affinities stand elsewhere.
Assay: miR-122 inhibitors in Huh7 reporter cells, dose response, cell-based, Huh7 psiCHECK-miR122, Renilla luciferase, cherry-pick (AID 652053)
Details: 48 h; series mostly up to 35 µM

outcome, inactive:
Cc1nc(Nc2nc(CSc3nc4ccccc4[nH]3)cc(=O)[nH]2)nc2ccccc12
Cc1ccc2c(C)nc(Nc3nc(CSc4nc5ccccc5[nH]4)cc(=O)[nH]3)nc2c1
NC(=O)c1ccc(-n2nnnc2SCC(=O)c2ccc(O)c(O)c2)cc1
Cc1ccc(-n2nnnc2SCC(=O)N2c3ccccc3NC(=O)C2(C)C)cc1
O=C(C[C@H]1CC[C@@H]2[C@H](COC[C@H](O)CN2C(=O)C2CCCC2)O1)NCc1ccncc1
N#Cc1cnn2c1nc(N1CCCCC1)c1ccccc12
CCCCn1c(SCC(=O)Nc2nnc(CC)s2)nc2c1c(=O)n(C)c(=O)n2C
CC(C)Cc1nnc(NC(=O)Cc2ccccc2[N+](=O)[O-])s1
COc1ccccc1C(=O)Nc1ccc2c(c1)C(=O)N(C)[C@@H]1CC[C@H](CC(=O)NCc3ccc(Cl)c(Cl)c3)O[C@@H]1CO2
COc1ccccc1C(=O)Nc1ccc2c(c1)C(=O)N(C)[C@@H]1CC[C@@H](CC(=O)NCc3ccc(Cl)c(Cl)c3)O[C@@H]1CO2
COc1ccccc1C(=O)Nc1ccc2c(c1)C(=O)N(C)[C@@H]1CC[C@H](CC(=O)NCc3ccc(Cl)c(Cl)c3)O[C@H]1CO2
COc1ccccc1CNC(=O)C[C@@H]1CC[C@@H]2[C@@H](COc3ccc(NC(=O)Nc4ccc(F)c(F)c4)cc3C(=O)N2C)O1
COc1ccccc1CNC(=O)C[C@@H]1CC[C@@H]2[C@H](COc3ccc(NC(=O)Nc4ccc(F)c(F)c4)cc3C(=O)N2C)O1
COc1ccccc1C(=O)Nc1ccc2c(c1)C(=O)N(C)[C@@H]1CC[C@@H](CC(=O)NCc3ccc(Cl)c(Cl)c3)O[C@H]1CO2
O=C(c1ccccc1F)N1C[C@H]2[C@@H](c3ccccc31)[C@@H](CO)N2Cc1ccc2c(c1)OCO2
CCOc1ccc(Cl)cc1S(=O)(=O)n1cnc2cc(C)c(C)cc21
Cc1ccc(-n2nnc(-c3nccs3)n2)cc1
CCOc1ccc(CSC2=NCCN2)cc1Cl
CCCNC(=O)C[C@@H]1CC[C@H]2[C@H](COc3ccc(NC(=O)Cc4cccs4)cc3C(=O)N2C)O1
CCc1cccc(CC)c1NC(=O)COC(=O)C1(c2ccc(Cl)cc2)CCCC1
COc1ccc(OC)c(S(=O)(=O)N2CCNCC2)c1
Cn1nc(CC(=O)N2CCN(c3ccccc3)CC2)c2ccccc2c1=O
COc1cccc(C(=O)N2C[C@@H]3[C@H](c4ccccc42)[C@@H](CO)N3C(=O)c2ccc(F)cc2)c1
COc1cccc(C(=O)N2C[C@@H]3[C@H](c4ccccc42)[C@H](CO)N3C(=O)c2ccc(F)cc2)c1
CC(C)NC(=S)N1CCn2c(nc3ccccc32)C1
CC(C)CC(=O)NCCCN1CCN(CCCNC(=O)CC(C)C)CC1
CCOC(=O)c1ccc(-n2ccnc2)c(NC(=O)c2cccc(Br)c2)c1
Cn1cnc(S(=O)(=O)N2C[C@@H](O)COC[C@H]3O[C@@H](CC(=O)NC4CCCC4)CC[C@@H]32)c1
CCOC(=O)CN1C(=O)C(C)(C)Oc2ccc(C(=O)Nc3ccccc3)cc21
CC(=O)N1[C@H](CNC(=O)C2CC2)[C@@H](c2ccc(-c3ccccc3)cc2)[C@@H]1CO
Cc1cc(C)c2nc(Nc3nc(CSc4nc5ccccc5[nH]4)cc(=O)[nH]3)nc(C)c2c1
O=C(C1CCN(Cc2ccc(F)cc2)CC1)N1CCN(C/C=C/c2ccccc2)CC1
CC(=O)N1CCc2cc(S(=O)(=O)NCCCN3CCN(Cc4ccccc4)CC3)ccc21
COc1ccc(-c2cc(NC(C)=O)c3ncc(-c4cc(OC)c(OC)c(OC)c4)n3c2)cn1
N#C/C(=N\Nc1ccc(S(=O)(=O)N2CCCCC2)cc1)C(N)=S
Cc1ccc(NC(=O)c2ccc(S(=O)(=O)N3CCOCC3)cc2)nc1
COc1cc(S(=O)(=O)N2CCOCC2)ccc1NC(=O)CSc1n[nH]c(=O)[nH]c1=O
C[C@H](CO)N1C[C@H](C)[C@H](CN(C)Cc2ccc(C(F)(F)F)cc2)Oc2ccc(N(C)C)cc2CC1=O
C[C@H](CO)N1C[C@H](C)[C@H](CN(C)Cc2ccc3c(c2)OCO3)Oc2ccc(N(C)C)cc2CC1=O
COC(=O)C(CC(C)C)Oc1ccc2c(C)cc(=O)oc2c1 (configuration not stated)
CC(Oc1ccc(Cl)cc1)c1ccnn1S(=O)(=O)c1ccc(Cl)cc1 (configuration not stated)
COC(=O)c1ccccc1NC(=O)Cn1c(-c2nonc2N)nc2ccccc21
C[C@H]1CN([C@@H](C)CO)C(=O)Cc2cc(NC(=O)Nc3cccc4ccccc34)ccc2O[C@@H]1CN(C)C(=O)Nc1cccc2ccccc12
C[C@@H]1CN([C@@H](C)CO)C(=O)Cc2cc(NC(=O)Nc3cccc4ccccc34)ccc2O[C@H]1CN(C)C(=O)Nc1cccc2ccccc12
C[C@H](CO)N1C[C@H](C)[C@@H](CN(C)C(=O)Nc2cccc3ccccc23)Oc2ccc(NC(=O)Nc3cccc4ccccc34)cc2CC1=O
C[C@H]1CN([C@@H](C)CO)C(=O)Cc2cc(NC(=O)Nc3cccc4ccccc34)ccc2O[C@H]1CN(C)C(=O)Nc1cccc2ccccc12
COc1ccc(NC(=O)Nc2cccc3c2O[C@H](CN(C)Cc2ccc4c(c2)OCO4)[C@@H](C)CN([C@@H](C)CO)C3=O)cc1
FC(F)(F)c1nnc2c(Sc3ccccc3)nc3ccc(Cl)cc3n12
CCC1=NN(C(=O)c2ccccc2O)C(O)(c2ccccc2)C1 (configuration not stated)
CCC(=O)N1[C@H](CN(CC)C(=O)c2cccc(F)c2)[C@H](c2ccccc2)[C@@H]1CO
COc1ccc(CNC(=O)C(c2ccc(C)o2)N(Cc2cccs2)C(=O)Cc2cccs2)cc1 (configuration not stated)
CC(C)Cc1nc2sc3c(=O)[nH]cnc3c2c2c1CCC2
Cc1ccc(S(=O)(=O)Nc2ccc(C(=O)NCc3ccccn3)cc2)cc1
O=c1[nH]c(=O)c2[nH]c(=O)n(-c3ccccc3)c2[nH]1
CCS(=O)(=O)N1Cc2ccccc2CC1C(=O)NCC12CC3CC(CC(C3)C1)C2 (configuration not stated)
O=C(c1ccc(F)cc1)N1[C@H](CO)[C@@H]2c3ccccc3NC[C@@H]21
CCn1nc(C(=O)Nc2ccc(S(=O)(=O)Nc3nccs3)cc2)c2ccccc2c1=O
CCCNC(=O)N1[C@H](CO)[C@@H]2c3ccccc3N(C(=O)c3ccc(F)cc3)C[C@@H]21
CC(C)NC(=O)N1[C@H](CO)[C@@H]2c3ccccc3N(C(=O)c3ccc(F)cc3)C[C@@H]21
CCN(C[C@@H]1[C@@H](c2ccccc2)[C@@H](CO)N1C(=O)COC)S(C)(=O)=O
O=C(Nc1ccccc1)c1cc([N+](=O)[O-])ccc1NC1CCCCC1
O=C(Nc1ccccc1Br)C1CCN(S(=O)(=O)c2cccs2)CC1
Cc1cc(C)cc(NC(=O)C2CCN(c3nccs3)CC2)c1
CN1C(=O)c2cc(NC(=O)NC3CCCC3)ccc2OC[C@H]2O[C@@H](CC(=O)O)CC[C@H]21
CN1C(=O)c2cc(NC(=O)Cc3cccs3)ccc2OC[C@@H]2O[C@@H](CC(=O)NCC3CCCCC3)CC[C@@H]21
Cc1ccc(-c2nc(CSCC(=O)NCCN3CCN(Cc4ccccc4)CC3)c(C)o2)cc1
Cc1ccc(CC(=O)N(Cc2ccccc2)c2ccccn2)cc1
CCCc1cc(=O)oc2cc(OCc3nn[nH]n3)ccc12
COc1ccccc1CNC(=O)C[C@@H]1CC[C@H]2[C@@H](COc3ccc(NS(=O)(=O)c4ccc(C)cc4)cc3C(=O)N2C)O1
COc1ccccc1CNC(=O)C[C@@H]1CC[C@@H]2[C@H](COc3ccc(NC(C)=O)cc3C(=O)N2C)O1
COc1ccccc1CNC(=O)C[C@H]1CC[C@@H]2[C@@H](COc3ccc(NC(C)=O)cc3C(=O)N2C)O1
COc1ccccc1CNC(=O)C[C@@H]1CC[C@@H]2[C@H](COc3ccc(NS(=O)(=O)c4ccc(C)cc4)cc3C(=O)N2C)O1
COc1ccccc1CNC(=O)C[C@H]1CC[C@@H]2[C@H](COc3ccc(NS(=O)(=O)c4ccc(C)cc4)cc3C(=O)N2C)O1
CCOCc1nnc(NS(C)(=O)=O)s1
CS(=O)(=O)N1N=C(c2ccc(Cl)cc2)CC1c1cccs1 (configuration not stated)
c1ccc2c(c1)ccc1nnnn12
Cc1cccc(-c2nnc(-c3cccc4ccccc34)o2)c1
OC(COC(c1ccc(Cl)cc1)c1ccc(Cl)cc1)CN1CCCC1 (configuration not stated)
COc1ccccc1CNC(=O)C[C@H]1CC[C@@H]2[C@@H](COc3ccc(NC(=O)Nc4ccc(F)c(F)c4)cc3C(=O)N2C)O1
CC1CCCC(NC(=O)COC(=O)c2ccccc2NC(=O)c2ccco2)C1C (configuration not stated)
Nc1nonc1C(=O)N1CCCC1
COc1ccccc1N1CCN(C(=O)c2ccc(Cn3c(=O)[nH]c4ccsc4c3=O)cc2)CC1
COc1ccccc1N1CCN(C2CC(=O)N(c3cccc(Cl)c3)C2=O)CC1 (configuration not stated)
CCOc1ccccc1N1CCN(C(=O)c2ccc3[nH]c(C)c(C)c3c2)CC1
COC(=O)c1ccc(/C=N/OCC(=O)NC2CCCCCCC2)cc1
O=C(CN(C1CCCCC1)S(=O)(=O)c1ccc(Cl)cc1)NCc1cccnc1
Cc1ccc(C)c(NC(=O)CSc2nnc(CCNC(=O)OC(C)(C)C)o2)c1
